# In the library only some 1.2% were active in any assay of this set; here they are far more common.
# RGS4-Gao reg = human RGS4-Galphao interaction regulation; P09471; Multiplexed bead flow cytometry, RGS4-Galphao binding; actives lie on both sides; binding response (% of control), % at 10 µM; 0.33% of 220,000 active; AID 1415; in the data active means binding response below about 49% or above about 150%; inactive means in between;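 further: fluorescent Galphao activated with aluminum fluoride binding bead-coupled RGS4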
# RGS7-Gao reg = regulators of human RGS7-Galphao interaction. P09471. Multiplexed bead flow cytometry, RGS7-Galphao binding; actives lie on both sides. binding response (% of control), % at 10 µM. 0.35% of 220,000 active. AID 1439; in the data active means binding response below about 49% or above about 150%; inconclusive means no clear call, values can overlap the other calls; inactive means in between;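 further: fluorescent Galphao held in activated GDP-AlF4 state binding bead-coupled RGS7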
# RGS16-Gao HTS = RGS16-Galphao interaction regulator (human); bead-based flow cytometry RGS16-Galphao binding, fluorescence; actives lie on both sides; AID 1441; 0.38% of 220,000 active; binding response (% of control), % at 10 µM; O15492+P09471; call rule not given here;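 further: Galphao activated by GDP with aluminum fluoride before binding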
# Target sequence (O15492 whole entry, looked up): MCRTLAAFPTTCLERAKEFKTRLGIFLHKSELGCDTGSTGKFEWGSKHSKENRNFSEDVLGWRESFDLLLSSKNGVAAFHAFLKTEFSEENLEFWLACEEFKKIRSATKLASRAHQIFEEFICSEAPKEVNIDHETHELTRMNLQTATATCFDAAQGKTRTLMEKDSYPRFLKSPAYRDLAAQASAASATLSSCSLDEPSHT
# Target sequence (P09471 whole entry, looked up): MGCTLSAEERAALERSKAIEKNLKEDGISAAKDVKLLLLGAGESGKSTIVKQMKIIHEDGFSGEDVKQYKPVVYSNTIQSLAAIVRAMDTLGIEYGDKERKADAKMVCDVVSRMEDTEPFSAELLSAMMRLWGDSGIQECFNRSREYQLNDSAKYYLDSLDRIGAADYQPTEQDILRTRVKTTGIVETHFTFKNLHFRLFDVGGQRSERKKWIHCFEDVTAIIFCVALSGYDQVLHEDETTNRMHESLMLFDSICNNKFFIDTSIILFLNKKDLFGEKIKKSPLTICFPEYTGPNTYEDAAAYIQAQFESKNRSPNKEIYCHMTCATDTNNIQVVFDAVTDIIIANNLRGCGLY
# RGS8-Gao = modulates binding of RGS8 to human Galphao | response (percent of control binding), % at 10 µM | 0.34% of 220,000 active | P09471 | multiplexed bead flow cytometry; actives lie on both sides; in the data active means response below about 60% or above about 140%; inactive means in between;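 further: Galphao activated as the GDP aluminium fluoride complex binding bead-coupled RGS8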
# Avidin fluor = avidin bead compound fluorescence profile; fluorescence (KMESF) at 10 µM; AID 1775; 0.38% of 220,000 active; Avidin beads, compound fluorescence 488/530 nm, flow cytometry; active compounds read high; in the data active means fluorescence above about 47
# GSH fluor = compound fluoresces at 488/530 nm on GSH beads; GSH beads flow cytometry, compound fluorescence 488/530 nm; active compounds read high; fluorescence (KMESF) at 10 µM; 0.25% of 190,000 active; AID 1776; in the data active means fluorescence above about 89;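 further: glutathione beads carrying GST-tagged Bcl family fusion proteins plus one bare bead set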
# A number is an active result; – = inactive; ? = inconclusive; · = no result shown; [ ] = another dose, or the depositor's remark.
SMILES,RGS4-Gao reg,RGS7-Gao reg,RGS16-Gao HTS,RGS8-Gao,Avidin fluor,GSH fluor
Cc1cc(C(C)(C)C)oc1C(=O)Nc1ccc(CC(=O)O)cc1,–,–,–,–,–,239
O=C(O)Cn1c(=O)cnc2ccccc21,–,–,–,–,–,–
Cn1c(CSCc2ccc(Cl)cc2)nnc1SCC(=O)Nc1nccs1,–,–,–,–,–,–
COc1ccc(NC(=O)CSc2ccc(NC(C)=O)cc2)cc1S(=O)(=O)N1CCCCC1,–,–,–,–,74,–
O=C(NCc1ccccc1)c1ccc(S(=O)(=O)N2CCCc3ccccc32)cc1,–,–,–,–,–,–
N#CCCCN1C(=O)C(=C(C#N)C#N)c2ccccc21,–,–,–,–,–,–
Fc1cccc(F)c1-n1c(CN2CCCC2)csc1=S,–,?,–,–,–,–
NS(=O)(=O)c1ccc(CCNC(=O)c2cc(-c3cc(Cl)ccc3O)n[nH]2)cc1,–,?,–,–,–,·
CC(=O)Nc1nonc1-c1nc2ccccc2n1CC1CC1,–,–,–,–,57,–
CC(=O)OCC(=O)Nc1ccc(Cl)cc1Cl,–,–,–,–,–,231
O=C(CSc1ccc2c(c1)OCCO2)NC(=O)Cc1ccccc1,–,–,–,–,–,–
COc1ccc(OC)c(C(=O)c2coc3ccc(O)cc23)c1,–,–,–,–,–,88
Cc1ccc2c(c1)CCCN2C(=O)c1ccncc1,–,–,–,–,131,–
COc1cc(SC)ccc1C(=O)N(Cc1ccccc1)c1ccccn1,–,?,–,–,51,·
O=C(O)CCCCCN1C(=O)/C(=C\c2ccncc2)SC1=S,–,–,–,–,–,–
O=C(Cc1ccccc1[N+](=O)[O-])NCc1ccc(Cl)cc1,213[activator],176[activator],–,–,119,–
CN1CCC(N(C)C(=O)c2sc3cc(F)ccc3c2Cl)CC1,–,?,–,–,136,–
CCOC(=O)C(C)n1cnc2c(nnn2Cc2ccc(C)cc2)c1=O (configuration not stated),–,–,–,–,49,–
NC(=O)C1(N2CCCCC2)CCN(C(=S)Nc2cccc(Cl)c2)CC1,–,–,–,–,–,–
COc1cc(/C=C2\C(=O)N(c3ccc(NC(C)=O)cc3)N=C2c2ccccc2)ccc1O,–,?,–,–,131,–
COc1ccccc1NS(=O)(=O)c1cc(NC(=O)c2[nH]c(C)c(C(C)=O)c2C)ccc1N1CCOCC1,–,?,–,–,·,·
O=C(CSC1=NCCS1)N1CCN(c2ccccc2)CC1,–,–,–,–,–,–
O=C(Nc1ccc(Cl)cc1)C1=Cc2cc(Cl)ccc2OC1,–,–,–,–,48,–
O=C(C[n+]1cn(C(F)F)c2ccccc21)c1ccc(OC(F)F)cc1,–,?,–,–,–,–
O=C(O)C(Cc1cc2ccccc2[nH]1)N1C(=O)C2CC=C(Cl)CC2C1=O (configuration not stated),–,–,–,–,–,117
SMILES,RGS4-Gao reg,RGS7-Gao reg,RGS16-Gao HTS,RGS8-Gao,Avidin fluor,GSH fluor
O=C1NC(=O)C(CC(=O)N(c2ccccc2)C2(C(=O)NC3CCCC3)CCCCC2)N1 (configuration not stated),–,–,–,–,52,–
Cc1cc(Nc2ncc(Cl)cc2Cl)n(-c2ccccn2)n1,–,–,–,–,–,268
CCOC(=O)C1CCN(c2c(NCCC(C)C)c(=O)c2=O)CC1,–,?,–,–,–,·
CN1CCN(C(=O)C(C(=O)c2ccc(F)cc2)n2ccccc2=O)CC1 (configuration not stated),–,–,–,–,59,–
COc1ccc(NS(=O)(=O)c2ccc3c(c2)CCO3)cc1,–,?,–,–,61,·
COc1ccc(NC(=O)c2ccc(S(=O)(=O)N3CCOCC3)o2)cc1,–,?,–,–,–,·
CC(=O)N(c1ccccc1C)C1CCCC1,–,–,–,–,–,–
CC(C)(C)NC(=O)CN1CCN(C(=O)CCl)CC1,–,–,–,–,–,–
Cc1nc(N2CCOCC2)c(C#N)c(C)c1Br,–,–,–,–,–,260
O=S(=O)(NC1CCCCCCC1)c1cccs1,–,–,–,–,–,275
NS(=O)(=O)c1ccc(CNC(=O)CCSCCC(=O)NCc2ccc(S(N)(=O)=O)cc2)cc1,–,–,–,–,–,–
C=CCSc1nc(C)c(CC(=O)OCC(C)C)c(=O)[nH]1,–,–,–,–,48,–
CCc1ccc2c(c1)c1nc(C)sc1n2CC(=O)OC,–,–,–,–,51,–
COc1ccccc1NC(=O)Nc1ccnn1C1CCCCC1,–,–,–,–,–,266
CN(Cc1ccccc1)S(=O)(=O)c1ccc(NS(=O)(=O)Cc2ccccc2)cc1,–,–,–,–,50,–
CCCSCCCNC(=O)Cn1cc2c(n1)CCCCC2,49,43,–,56,–,–
CC(=O)Nc1cccc(NS(=O)(=O)c2ccccc2[N+](=O)[O-])c1,–,–,–,–,–,–
CCN(CC)S(=O)(=O)c1cccc(NC(=O)COC(=O)c2ccc(Br)o2)c1,–,–,–,–,–,255
CC(=O)c1ccc(NS(=O)(=O)c2ccc(N)cc2)cc1,–,–,–,–,–,–
CC(=O)Cc1nsc(NC(=O)c2ccc(-c3cccc(C(F)(F)F)c3)o2)n1,–,–,–,–,53,–
CCCCOCC(O)Cn1c(C)nc2ccccc21 (configuration not stated),–,–,–,–,–,261
Cc1cc(C(=O)OCc2nnc(-c3ccccc3)o2)c(C)n1-c1ccccc1,–,–,–,–,–,261
Cc1ccc(S(=O)(=O)Nc2ccnc(-c3cccnc3)n2)cc1,–,–,–,–,–,–
Cc1cccc(NC(=O)CCN2CCOCC2)c1,–,–,–,–,–,–
Cc1ccc(-c2cc3ncc(C#N)c(N)n3n2)cc1,–,?,–,–,–,–
CC(C)=CCC(C)(C)C1OCCN1C(=O)Nc1ccccc1 (configuration not stated),–,–,–,–,–,258
COc1ccc(C2C(C(=O)NC(C)C)c3ccccc3C(=O)N2C)cc1OC (configuration not stated),–,–,–,–,54,–

# Assay outcomes: PubChem, NMMLSC
